Assay results: PubChem BioAssay AID1159580 (chemical genetic matrix, 2015)
Hit rate of the full screen: of about 5,500 compounds, about 2,000 (36%) were called active. Roughly 18% stayed inconclusive and do not appear here. No stated cut-off is given here; in the data, active means normalized growth mostly below about 0.91 (no sharp cut-off); inconclusive means no clear call, values can overlap the other calls; inactive means mostly above about 0.92. The list shows a part of the results.

Assay: chemical genetic growth profiling, strain panel (AID 1159580);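 further: tested at 20 µM; growth read once vehicle control cultures reached saturation at 30 °C; 1 = growth at the plate median or of vehicle wells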
Settings: growth OD

Measured: normalized growth

C=C1C(C)C2C(Cc3ccccc3)NC(=O)C23OC(=O)/C=C/C(O)CCCC(C)C/C=C/C3C1O (stereo unspecified)
inactive: S. cerevisiae deletion strains, locus YAL013W, strain DEP1, stronger effect = lower value 1.01 | S. cerevisiae deletion strains, locus YBR021W, strain FUR4, stronger effect = lower value 1.01 | S. cerevisiae deletion strains, locus YBR229C, strain ROT2, stronger effect = lower value 1 | S. cerevisiae deletion strains, locus YCL029C, strain bik1, stronger effect = lower value 0.997 | S. cerevisiae deletion strains, locus YDL035C, strain GPR1, stronger effect = lower value 1.02 | S. cerevisiae deletion strains, locus YDL074C, strain BRE1, stronger effect = lower value 1.04 | S. cerevisiae deletion strains, locus YDL101C, strain DUN1, stronger effect = lower value 1.01 | S. cerevisiae deletion strains, locus YDL134C, strain PPH21, stronger effect = lower value 1.01 | S. cerevisiae deletion strains, locus YDL185W, strain tfp1, stronger effect = lower value 1 | S. cerevisiae deletion strains, locus YDL192W, strain arf1, stronger effect = lower value 1 | S. cerevisiae deletion strains, locus YDR101C, strain arx1, stronger effect = lower value 0.995 | S. cerevisiae deletion strains, locus YDR150W, strain NUM1, stronger effect = lower value 1.01 | S. cerevisiae deletion strains, locus YDR162C, strain NBP2, stronger effect = lower value 0.998 | S. cerevisiae deletion strains, locus YDR318W, strain mcm21, stronger effect = lower value 1 | S. cerevisiae deletion strains, locus YDR388W, stronger effect = lower value 1 | S. cerevisiae deletion strains, locus YDR502C, strain sam2, stronger effect = lower value 0.996 | S. cerevisiae deletion strains, locus YEL061C, strain CIN8, stronger effect = lower value 1 | S. cerevisiae deletion strains, locus YER110C, stronger effect = lower value 0.997 | S. cerevisiae deletion strains, locus YER155C, strain BEM2, stronger effect = lower value 0.993 | S. cerevisiae deletion strains, locus YER167W, strain BCK2, stronger effect = lower value 1.01 | S. cerevisiae deletion strains, locus YGL078C, strain dbp3, stronger effect = lower value 1 | S. cerevisiae deletion strains, locus YGL086W, strain mad1, stronger effect = lower value 0.988 | S. cerevisiae deletion strains, locus YGL248W, strain PDE1, stronger effect = lower value 0.997 | S. cerevisiae deletion strains, locus YGR078C, strain PAC10, stronger effect = lower value 1.02 | S. cerevisiae deletion strains, locus YGR135W, strain pre9, stronger effect = lower value 0.999 | S. cerevisiae deletion strains, locus YGR229C, strain SMI1, stronger effect = lower value 1.03 | S. cerevisiae deletion strains, locus YGR252W, strain gcn5, stronger effect = lower value 1 | S. cerevisiae deletion strains, locus YHR030C, strain SLT2, stronger effect = lower value 1 | S. cerevisiae deletion strains, locus YHR079C, strain IRE1 (second series), stronger effect = lower value 0.987 | S. cerevisiae deletion strains, locus YHR094C, strain hxt1, stronger effect = lower value 1.01 | S. cerevisiae deletion strains, locus YHR129C, strain ARP1, stronger effect = lower value 0.998 | S. cerevisiae deletion strains, locus YHR200W, strain rpn10, stronger effect = lower value 1 | S. cerevisiae deletion strains, locus YIL066C, strain RNR3, stronger effect = lower value 1.02 | S. cerevisiae deletion strains, locus YIL073C, strain SPO22, stronger effect = lower value 1.06 | S. cerevisiae deletion strains, locus YIL125W, strain kgd1, stronger effect = lower value 0.984 | S. cerevisiae deletion strains, locus YIR030C, strain dcg1, stronger effect = lower value 0.998 | S. cerevisiae deletion strains, locus YJL095W, strain BCK1, stronger effect = lower value 1 | S. cerevisiae deletion strains, locus YJL134W, strain LCB3, stronger effect = lower value 1 | S. cerevisiae deletion strains, locus YJL168C, strain set2, stronger effect = lower value 0.998 | S. cerevisiae deletion strains, locus YJL187C, strain SWE1 (second series), stronger effect = lower value 1.01 | S. cerevisiae deletion strains, locus YJR043C, strain POL32, stronger effect = lower value 1.01 | S. cerevisiae deletion strains, locus YJR075W, strain HOC1, stronger effect = lower value 0.996 | S. cerevisiae deletion strains, locus YKL009W, strain mrt4, stronger effect = lower value 1.01 | S. cerevisiae deletion strains, locus YKL068W, stronger effect = lower value 1 | S. cerevisiae deletion strains, locus YKL085W, strain MDH1 (second series), stronger effect = lower value 0.999 | S. cerevisiae deletion strains, locus YKL085W, strain MDH1, stronger effect = lower value 0.999 | S. cerevisiae deletion strains, locus YKL190W, strain CNB1, stronger effect = lower value 1.01 | S. cerevisiae deletion strains, locus YKR001C, strain vps1, stronger effect = lower value 0.994 | S. cerevisiae deletion strains, locus YLR039C, strain RIC1, stronger effect = lower value 1.01 | S. cerevisiae deletion strains, locus YLR058C, strain SHM2, stronger effect = lower value 1 | S. cerevisiae deletion strains, locus YLR102C, strain apc9, stronger effect = lower value 1.01 | S. cerevisiae deletion strains, locus YLR262C, strain YPT6, stronger effect = lower value 1.02 | S. cerevisiae deletion strains, locus YLR268W, strain sec22, stronger effect = lower value 1 | S. cerevisiae deletion strains, locus YLR330W, strain CHS5, stronger effect = lower value 1.01 | S. cerevisiae deletion strains, locus YLR342W, strain FKS1 (second series), stronger effect = lower value 1.02 | S. cerevisiae deletion strains, locus YLR371W, strain rom2, stronger effect = lower value 1.01 | S. cerevisiae deletion strains, locus YLR418C, strain cdc73, stronger effect = lower value 0.995 | S. cerevisiae deletion strains, locus YML016C, strain PPZ1, stronger effect = lower value 1 | S. cerevisiae deletion strains, locus YML032C, strain rad52, stronger effect = lower value 1 | S. cerevisiae deletion strains, locus YML124C, strain tub3, stronger effect = lower value 0.997 | S. cerevisiae deletion strains, locus YMR078C, strain ctf18, stronger effect = lower value 0.992 | S. cerevisiae deletion strains, locus YMR223W, strain ubp8, stronger effect = lower value 1 | S. cerevisiae deletion strains, locus YMR263W, strain SAP30, stronger effect = lower value 1.01 | S. cerevisiae deletion strains, locus YMR307W, strain GAS1, stronger effect = lower value 1.02 | S. cerevisiae deletion strains, locus YNL067W, strain RPL9B, stronger effect = lower value 1.01 | S. cerevisiae deletion strains, locus YNL128W, strain TEP1, stronger effect = lower value 1.01 | S. cerevisiae deletion strains, locus YNL153C, strain GIM3, stronger effect = lower value 1.02 | S. cerevisiae deletion strains, locus YNL233W, strain BNI4, stronger effect = lower value 0.994 | S. cerevisiae deletion strains, locus YNL250W, strain rad50, stronger effect = lower value 1 | S. cerevisiae deletion strains, locus YNL271C, strain bni1, stronger effect = lower value 0.998 | S. cerevisiae deletion strains, locus YNL298W, strain CLA4, stronger effect = lower value 0.995 | S. cerevisiae deletion strains, locus YNL307C, strain MCK1, stronger effect = lower value 1.01 | S. cerevisiae deletion strains, locus YNL322C, strain KRE1, stronger effect = lower value 1.01 | S. cerevisiae deletion strains, locus YNR052C, strain pop2, stronger effect = lower value 1.01 | S. cerevisiae deletion strains, locus YOL006C, strain TOP1, stronger effect = lower value 1.03 | S. cerevisiae deletion strains, locus YOL012C, strain htz1 0.948 | S. cerevisiae deletion strains, locus YOL147C, strain pex11, stronger effect = lower value 0.997 | S. cerevisiae deletion strains, locus YOR061W, strain CKA2, stronger effect = lower value 1 | S. cerevisiae deletion strains, locus YOR069W, strain VPS5, stronger effect = lower value 1 | S. cerevisiae deletion strains, locus YOR136W, strain idh2, stronger effect = lower value 0.999 | S. cerevisiae deletion strains, locus YOR144C, strain elg1, stronger effect = lower value 1 | S. cerevisiae deletion strains, locus YOR184W, strain ser1, stronger effect = lower value 1.03 | S. cerevisiae deletion strains, locus YOR316C, strain cot1, stronger effect = lower value 1 | S. cerevisiae deletion strains, locus YPL055C, strain LGE1, stronger effect = lower value 1.03 | S. cerevisiae deletion strains, locus YPL241C, strain CIN2, stronger effect = lower value 1.01 | S. cerevisiae deletion strains, locus YPR119W, strain clb2, stronger effect = lower value 0.999 | S. cerevisiae deletion strains, locus YPR141C, strain kar3, stronger effect = lower value 1 | S. cerevisiae deletion strains, locus YPR163C, strain tif3, stronger effect = lower value 1 | S. cerevisiae deletion strains, locus YPR167C, strain met16, stronger effect = lower value 0.999 | S. cerevisiae deletion strains, strain wtn01, stronger effect = lower value 0.995 | S. cerevisiae strains, strain wild type, stronger effect = lower value 1.01
